This is a sample that favours compounds with a hit; in the whole collection about 3.8% have one here.
tim23-1 inh: tim23-1 yeast growth inhibition. inhibition, % at 20 µM. actives 1.3% (n = 330,000). S. cerevisiae tim23-1 growth, BacTiter-Glo luminescence, 24 h. AID 463212;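 active means growth inhibition of the mutant yeast at or above 50%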;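 further: temperature-sensitive mutant grown at 25 °C; plate controls were DMSO-treated mutant yeast for no effect and medium wells lacking yeast for full effect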
PfHsp90 yeast 2: growth inhibition of yeast expressing Plasmodium Hsp90; AID 504621; inhibition, % at 9.4 µM; actives 0.32% (n = 310,000); S. cerevisiae expressing PfHsp90, BacTiter-Glo ATP, 48 h; yeast lacking PDR1 and PDR3 efflux regulators;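 active means every replicate shows inhibition above about 80%, whatever the replicate mean, limit read from the data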;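 further: 0% = DMSO neutral controls and 100% = 20 µM radicicol positive controls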
tim10-1 inh: growth inhibitors of tim10-1 mutant yeast. S. cerevisiae tim10-1 ts strain growth, BacTiter-Glo, 24 h. inhibition, % at 20 µM. actives 2.2% (n = 330,000). AID 463190;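 active means inhibition of at least 40%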;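 further: mutant grown at 25 °C; 0% = DMSO wells with yeast and 100% = wells holding no yeast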
Beta2AR agonist: human beta-2 adrenergic receptor agonism by FAP; P07550; Am2.2-beta2AR cells, FAP receptor internalization, flow cytometry; response, % (no concentration beside the values); actives 0.43% (n = 340,000); AID 504454;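 active means response above a set limit, near 3 SD of response in nonfluorescent compounds, cut at about 42% in these data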
Target sequence (P07550 whole entry, looked up): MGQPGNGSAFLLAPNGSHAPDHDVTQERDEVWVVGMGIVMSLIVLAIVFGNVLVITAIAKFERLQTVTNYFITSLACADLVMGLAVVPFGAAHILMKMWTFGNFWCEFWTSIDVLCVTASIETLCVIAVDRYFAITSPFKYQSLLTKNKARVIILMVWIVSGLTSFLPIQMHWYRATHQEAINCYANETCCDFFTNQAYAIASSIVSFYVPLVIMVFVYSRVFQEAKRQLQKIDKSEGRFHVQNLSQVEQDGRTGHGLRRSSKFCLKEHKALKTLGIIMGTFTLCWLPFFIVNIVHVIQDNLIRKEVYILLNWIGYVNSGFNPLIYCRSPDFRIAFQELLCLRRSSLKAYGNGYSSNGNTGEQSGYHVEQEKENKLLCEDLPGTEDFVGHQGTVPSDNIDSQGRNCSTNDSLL
TIM10 inh: growth inhibitors of TIM10 yeast strain | AID 463195 | actives 1.4% (n = 330,000) | inhibition, % at 10 µM | S. cerevisiae TIM10 strain growth, BacTiter-Glo luminescence, 24 h;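 active means inhibition of 40% or more at the single tested concentration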;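 further: wild-type TIM10 isogenic control strain grown at permissive 25 °C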
tim10-1 confirm: tim10-1 yeast growth inhibition, confirmed; inhibition, % at 20 µM; S. cerevisiae tim10-1 ts strain growth, BacTiter-Glo, 24 h; shares compounds with tim10-1 inh; AID 463213; actives 56% (n = 7,400);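 active means inhibition of yeast growth at or above a set limit in either of two repeat tests at 20 µM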;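 further: tim10-1 mutant grown at permissive 25 °C to find synthetic lethal compounds; 0% = DMSO yeast wells and 100% = medium wells without yeast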
TIM10 conf: confirmation of TIM10 yeast growth inhibitors | AID 463215 | shares compounds with TIM10 inh | inhibition, % at 10 µM | S. cerevisiae tim10 strain growth, BacTiter-Glo luminescence, 24 h | actives 63% (n = 4,600);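 active means inhibition of yeast growth at or above a set limit in either of two replicates at 10 µM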;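 further: this counterscreen used the strain with wild-type TIM10; 0% = yeast with DMSO and 100% = medium wells lacking yeast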
tim23-1 confirm: confirmation of tim23-1 mutant yeast growth inhibitors; shares compounds with tim23-1 inh; S. cerevisiae tim23-1 growth, BacTiter-Glo luminescence, 24 h; inhibition, % at 20 µM; actives 83% (n = 4,400); AID 463218;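 active means inhibition above about 39% in either of two replicate wells at 20 µM, limit read from the data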;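 further: temperature-sensitive tim23-1 mutant grown at 25 °C; 0% = DMSO wells with yeast and 100% = medium wells without yeast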
* = called active by the depositor; i = inactive; · = no result given.

SMILES	tim23-1 inh	PfHsp90 yeast 2	tim10-1 inh	Beta2AR agonist	TIM10 inh	tim10-1 confirm	tim23-1 confirm	others
Cc1cccc(CN2C(=O)[C@@H]3Cc4c([nH]c5ccccc45)C(C)(C)N3C2=O)c1	27	-5	15	12	11	·	·
Cc1ccc(C)c(N2CCN(C(=O)c3ccc4nsnc4c3)CC2)c1	61*	-11	57*	-3	28	26	47*
Nc1ccc2ccccc2c1C(=O)c1ccccc1	·	·	·	-2	·	·	·
COc1ccc(CCN(C)C(=O)CN2C(=O)NC3(CCCCC3C)C2=O)cc1OC (stereo unspecified)	-19	-33	-4	3	-4	·	·
CC(=O)Nc1ccc(S(=O)(=O)N2CCN(c3cc(C)ccc3C)CC2)cc1	54*	2	60*	7	35	49*	47*
O=C(COC(=O)c1ccc([N+](=O)[O-])s1)Nc1cccc(S(=O)(=O)NC2=NCCCCC2)c1	4	-11	9	0	21	·	·
c1csc(CNc2nc(-c3cccs3)nc3ccccc23)c1	57*	-8	51*	-2	42*	44*	52*	TIM10 conf=10
Cc1cc(N)n2ncc(-c3ccccc3)c2n1	15	7	28	5	22	·	·
O=C(CCCN1C(=O)/C(=C\c2ccccc2)SC1=S)Nc1cccc(C(=O)O)c1	10	-49	7	6	1	·	·
COc1ccc(OC)c(C(C[N+](=O)[O-])c2c(C)cc3ccccn23)c1 (stereo unspecified)	85*	-7	45*	6	66*	61*	91*	TIM10 conf=82*
CSC1=NCCN1C(=O)Cc1ccc(-c2ccccc2)cc1	73*	-134	61*	2	59*	69*	35	TIM10 conf=67*
CCOC(=O)c1sc(=NC(=O)c2cccc(OC)c2)n(C)c1C	14	·	15	5	13	·	·
O=C(COc1cccc(NC(=O)c2ccco2)c1)c1ccc(F)cc1	55*	39	42*	-11	47*	32*	71*	TIM10 conf=48*
CCOC(=O)C1CCN(S(=O)(=O)c2ccc(NC(=O)c3ccco3)cc2)CC1	65*	3	69*	-2	66*	62*	69*	TIM10 conf=55*
N/C(=N\OC(=O)C1CCCCC1)c1cccc(Br)c1	75*	24	67*	1	74*	62*	81*	TIM10 conf=58*
CC(=O)N(Cc1ccc(F)cc1)C1=C(NCCc2ccccc2)C(=O)c2ccccc2C1=O	30	-28	41*	-4	45*	16	·	TIM10 conf=31*
CC[n+]1c(C=C2C=C(C)OC(C)=C2)sc2ccccc21	-29	-9	-3	i	-3	·	·
Cc1ccc(/C(N)=N/OC(=O)CCc2ccccc2)cc1	75*	-25	46*	1	55*	49*	61*	TIM10 conf=60*
Cc1ccc(/C(N)=N/OC(=O)/C=C/c2ccccc2)cc1	67*	-35	60*	-4	72*	47*	77*	TIM10 conf=78*
CC(C)Cn1c(N)c(C(=O)COC(=O)c2c(O)c(Cl)cc(Cl)c2Cl)c(=O)n(C)c1=O	51*	-21	42*	12	26	26	58*
Cc1ccc(C2CN(C)C3(C(=O)Nc4ccccc43)C23COc2ccccc2C3=O)cc1 (stereo unspecified)	53*	-11	45*	10	29	37*	47*
c1ccc(Nc2nc(-c3ccccc3)nc3ccccc23)cc1	65*	-19	47*	-3	27	26	49*
Oc1ccccc1CN1CCCC(N2CCc3ccccc3C2)C1 (stereo unspecified)	5	19	-15	2	-1	·	·
COC(=O)c1ccc2cc(OC)cc([N+](=O)[O-])c2n1	·	-5	·	-5	·	·	·
Cc1cc(NC(=O)Nc2cccc([N+](=O)[O-])c2)no1	16	-15	0	4	-1	·	·
O=C(Oc1cncc(Cl)c1)c1ccco1	9	4	22	-3	-12	·	·

Assay outcomes (PubChem)
